TWEAK-Fn14 inh – blocks TWEAK-Fn14 interaction in a reporter cell assay | TWEAK-stimulated Fn14 reporter cells, luciferase luminescence, 8 h | inhibition, % at 10 µM | 2% of 360,000 active | AID 1159606; in the data active means inhibition above about 50%
TROY signal inh – inhibitors of TROY-dependent NF-kB signaling | Q293 LMP1-TROYcd NF-kB luciferase reporter, 4 h | inhibition, % at 10 µM | 0.98% of 360,000 active;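 active means compounds whose plate-normalised and pattern-corrected inhibition of the luciferase reporter signal at the single screening dose is 50% or more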
HSP90 refold inh – blocks HSP90-mediated luciferase refolding in reticulocyte lysate; Rabbit reticulocyte lysate, luciferase refolding luminescence, 3 h; inhibition, % at 5.6 µM; 0.91% of 290,000 active; AID 1789;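 active means inhibition above the screen-wide mean plus 3 SD, computed separately per campaign, cut at about 16% in these data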;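 further: inhibitors lower the luminescence because luciferase stays unfolded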
LGR2 antag – Drosophila LGR2 receptor signaling inhibition. HEK293 LGR2, CRE-luciferase, bursicon-stimulated, 4 h. inhibition, % at 9.99 µM. 0.35% of 380,000 active. AID 720647;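 active means drop in luminescence signal, shown as inhibition above about 50% in the replicate tests, limit read from the data, passing the limit was not always enough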;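 further: agonist challenge used bursicon conditioned medium at about half maximal strength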
Numbers stand for hits; - = inactive; . = no result shown. Most compounds without a hit are left out; they make up all but 2.2% or so of the library.

SMILES	TWEAK-Fn14 inh	TROY signal inh	HSP90 refold inh	LGR2 antag
COC(=O)C1=C(C)N(c2cc(C)cc(C)c2)/C(=C/c2ccc(O)cc2)C1=O	58	-	-	-
C[C@H]1CN([C@@H](C)CO)C(=O)c2cccc(NS(=O)(=O)c3ccc(F)cc3)c2O[C@H]1CN(C)S(=O)(=O)c1ccc(F)cc1	.	.	.	-
Cc1ccc(C2=NC(C(F)(F)F)(C(F)(F)F)c3c(n(-c4ccc(F)cc4)c(=O)[nH]c3=O)N2)cc1	-	-	-	-
CCN1[C@@H]2c3ccc(-c4ccncc4)c(=O)n3C[C@H]1[C@H](CO)[C@H]2C(=O)NCc1ccccc1	.	.	.	-
CC(=O)c1ccc(NC(=O)/C(Cl)=C/c2ccccc2)cc1	-	71.2	-	-
CCCNC(=O)c1nnsc1S(=O)c1ccc(Cl)cc1 (stereo unspecified)	72	59	-	103
C[C@H]1CN([C@@H](C)CO)C(=O)Cc2cc(NS(=O)(=O)c3cn(C)cn3)ccc2O[C@H]1CN(C)Cc1ccc(C(=O)Nc2ccccc2N)cc1	.	.	.	-
Cc1ccccc1N=Nc1c(C)[nH]n(C(N)=S)c1=O	-	-	-	-
Cc1ccc(S(=O)(=O)N(C)C[C@H]2Oc3ccc(NC(=O)CCCN(C)C)cc3CC(=O)N([C@H](C)CO)C[C@H]2C)cc1	.	.	.	-
Cc1noc(C)c1S(=O)(=O)Nc1ccc2c(c1)C(=O)N([C@@H](C)CO)C[C@@H](C)[C@H](CN(C)S(C)(=O)=O)OCCCC[C@@H](C)O2	.	.	.	-
COc1cc(/C=C2/C(C)=C(C#N)c3nc(N)c(C#N)c(C)c32)ccc1OCC(=O)O	.	.	-	-
C[C@@H]1CN([C@@H](C)CO)C(=O)Cc2cc(NC(=O)Nc3ccc(C(F)(F)F)cc3)ccc2O[C@H]1CN(C)C	.	.	.	-
Fc1cccc(Cl)c1/C=N/Nc1c(Cl)cncc1Cl	53	-	-	-
COc1ccc(/C=C/C(=O)Nc2ccc(C(C)=O)cc2)cc1S(=O)(=O)N1CCOCC1	-	-	.	-
NC(=S)NN=Cc1nccc2ccccc12	77	-	.	-
Cc1ccc(S(=O)(=O)Nc2ccc3c(c2)CC(=O)N([C@H](C)CO)C[C@H](C)[C@@H](CN(C)Cc2ccncc2)O3)cc1	.	.	.	-
COC(=O)c1cc(=O)n(Cc2cccs2)c(=Nc2ccc(F)cc2)s1	56	-	-	56
O=C1CSC(c2cn(-c3ccccc3)nc2-c2ccccc2)N1Cc1ccco1 (stereo unspecified)	-	-	-	.
CCOC(=O)c1cc2c(=O)n3ccccc3nc2n(C)c1=NC(=O)c1c(-c2c(F)cccc2Cl)noc1C	-	-	.	-
COc1ccc(-c2cn3c(C)c(C(=O)NC(C)(C)C)sc3n2)cc1	-	-	45	-
Fc1ccc(-c2csc3ncnc(N4CCc5ccccc5C4)c23)cc1	-	-	-	-
CCOc1ccc(N2CC(C(=O)Nc3ccc4c(c3)OCCO4)CC2=O)cc1 (stereo unspecified)	78	61	-	-
CC(=O)c1c(N2CCOCC2)[nH]c(-c2ccccc2)nc1=S	-	66.9	-	-
O=C(CCN1C(=O)S/C(=C\c2ccc(Cl)cc2)C1=O)Nc1ccc(C(=O)O)cc1	-	-	-	-
FC(F)(F)c1nc(-c2cccs2)ncc1-c1nnnn1-c1ccc(Cl)cc1	99	66	-	.
SMILES	TWEAK-Fn14 inh	TROY signal inh	HSP90 refold inh	LGR2 antag
COc1ccc(-c2nnc(SCC(=O)/C(C#N)=C(\C)N)o2)cc1	65.4	-	-	.
Cc1nn(C)c(C)c1/C=C(/C(=O)C(C)(C)C)n1cncn1	-	-	-	-
COc1ccc(/C=C2/SC(=S)N(CCCC(=O)Nc3ccccc3C(=O)O)C2=O)cc1	-	75	-	-
Cc1ccc(CSc2nccc(-c3c(C)nc4ccccn34)n2)cc1	57.0	-	-	-
CCOC(=O)N1CCN(Cc2c(F)cccc2F)CC1	71	.	-	-
COc1ccc(C(=O)Oc2cc(/C=N/NS(=O)(=O)c3ccccc3)ccc2OC)cc1	-	-	-	.
Cc1noc(C)c1NC(=O)N[C@H]1CC[C@@H](CC(=O)N2CCCCC2)O[C@H]1CO	.	.	.	-
CCn1c(SCC(=O)c2ccccc2)nc2ccccc2c1=O	-	-	-	-
COc1ccc(S(=O)(=O)N2[C@@H]3CNC[C@H]2C3c2ccc(-c3cccc(C)c3)cc2)cc1 (stereo partly specified)	.	.	.	-
COc1ccc(C(=O)OCC(=O)c2c[nH]c3ccccc23)c(OC)c1	-	-	.	-
CCCNC(=O)C[C@@H]1CC[C@@H]2[C@@H](COc3ccc(NC(=O)Nc4ccccc4F)cc3C(=O)N2C)O1	.	.	.	-
Oc1ccc(N=Nc2ccc3c(c2)OCCO3)c(O)c1	-	-	-	-
Cc1nnc(NC(=O)c2ccc(S(=O)(=O)N3CCOCC3)cc2)s1	-	-	-	-
COc1cccc(-c2ccc([C@H]3[C@@H](CO)N4C(=O)CNC[C@@H]34)cc2)c1	.	.	.	-
NC(=S)NN=C1c2cc(OCCN3CCOCC3)ccc2-c2ccc(OCCN3CCOCC3)cc21	-	75	-	104
CCC(=O)N1C[C@H](C)[C@H](OC)CN(C)C(=O)c2ccc(NC(=O)c3cc(C)on3)cc2OC[C@H]1C	.	.	.	-
C=CC[C@H](CC(=O)N(CCO)Cc1ccccc1)C(=O)N[C@@H](COC(=O)[C@H](CC=C)CC(=O)OC(C)(C)C)Cc1c[nH]c2ccccc12	-	-	.	-
Cc1ccc(/C=N/NC(=O)c2cc3c(ccc4ccccc43)o2)o1	-	73	-	-
COc1ccccc1-c1nc(C(=O)NCC2CCCO2)cc2c1[nH]c1ccccc12 (stereo unspecified)	-	-	-	.
Cc1cccc(OCCNc2ccc([N+](=O)[O-])cn2)c1	-	-	-	-
COc1ccc(-c2ccc3c(c2)[C@@H]2[C@@H](CCN2S(=O)(=O)c2ccccc2F)[C@H](CO)N3C)cc1	.	.	.	-
CC1CCN(C2=NC(=O)/C(=C/c3cn(-c4ccccc4)nc3-c3cccc(S(=O)(=O)N(C)C)c3)S2)CC1	76	.	-	.
CCN(CC)c1ccc(-c2nnc(SCC(=O)Nc3ccccc3C#N)n2-c2ccccc2)cc1	75	.	-	.
CC1CCN(C(=O)COC(=O)c2cccs2)CC1	58	-	.	-
O=C(Nc1cc(F)ccc1F)N1CCCCN2[C@H](C1)[C@@H](c1ccc(-c3ccccc3)cc1)[C@@H]2CO	.	.	.	-
CNC[C@@H]1OCCCC[C@@H](C)Oc2ccc(NC(=O)c3ccccc3)cc2C(=O)N([C@@H](C)CO)C[C@H]1C	.	.	.	-
c1nc(CCO[C@H]2CCCCO2)cc2cc3c(cc12)OCO3	92.1	60.4	.	90.8
CN=c1scc(C)n1/N=C/c1ccc(O)c(O)c1O	-	-	-	.
CCCNC(=O)c1nnsc1S(=O)(=O)c1ccc(Cl)cc1	70	73	-	96

Compound activity (PubChem BioAssay)
